USP17 inh: human USP17-like deubiquitinase inhibition. A8MUK1. purified USP17, Ub-rhodamine cleavage fluorescence, 3 h. inhibition, % at 50 µM. actives 6.5% (n = 47,000)
USP28 block: inhibitors of human USP28 deubiquitinase | inhibition, % at 25 µM | actives 3% (n = 47,000) | Q96RU2 | AID 1645857 | purified USP28, Ub-rhodamine cleavage fluorescence, 30 min
USP30 inh: inhibitors of human USP30 deubiquitinase; inhibition, % at 25 µM; purified USP30, Ub-rhodamine cleavage fluorescence; Q70CQ3; actives 5.3% (n = 47,000); AID 1645860
Target sequence (Q70CQ3 whole entry, looked up): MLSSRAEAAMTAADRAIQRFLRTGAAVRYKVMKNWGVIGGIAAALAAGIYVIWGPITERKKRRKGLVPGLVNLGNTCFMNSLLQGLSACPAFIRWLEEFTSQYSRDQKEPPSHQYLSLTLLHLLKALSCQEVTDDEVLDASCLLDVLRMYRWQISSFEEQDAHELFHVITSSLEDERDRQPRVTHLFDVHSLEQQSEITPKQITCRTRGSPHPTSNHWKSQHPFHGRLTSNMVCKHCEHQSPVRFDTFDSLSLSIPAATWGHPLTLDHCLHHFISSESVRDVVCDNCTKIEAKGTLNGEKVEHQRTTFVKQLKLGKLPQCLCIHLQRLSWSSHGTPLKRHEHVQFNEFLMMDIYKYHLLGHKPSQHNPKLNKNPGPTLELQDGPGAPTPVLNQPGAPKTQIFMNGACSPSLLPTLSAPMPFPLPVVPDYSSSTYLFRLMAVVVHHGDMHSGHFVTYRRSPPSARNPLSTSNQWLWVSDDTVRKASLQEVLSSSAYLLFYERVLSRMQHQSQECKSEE
* hit, by the source's call; . = no result shown. Rows were chosen to be rich in hits. Some 11% of all compounds tested hit in one or more screens of this group. No stated cut-off is given here; in the data, active means inhibition above about 30%; inactive means the rest.

SMILES	USP17 inh	USP28 block	USP30 inh
Cc1cc(C(F)(F)F)c2c(C)nn(-c3ccc(Cl)cc3)c2n1	6	3	3
Cc1cccc(C(=O)Nc2ccccc2Sc2nc3c(c(=O)n(C)c(=O)n3C)n2C)c1	33*	31*	71*
Cc1noc(C)c1COc1ccc(CC(=O)Nc2ccc3c(c2)CCC3)cc1	-8	22	-5
Cc1c(C(=O)Nc2ccccn2)oc2ccccc12	13	.	.
COc1ccc(NC(=O)C2CCN(c3cncnc3N(C)C)CC2)cc1OC	2	72*	-8
O=C(COc1ccc(Cl)cc1)N1CCc2[nH]nc(-c3ccc(Cl)cc3)c2C1	23	20	33*
CCCCN(c1ccccc1)S(=O)(=O)c1cccc(C(=O)Nc2cccc(C(C)=O)c2)c1	-9	0	-2
O=C(NC1CCCCC1)C(c1ccc(F)cc1)N(Cc1ccccc1Cl)C(=O)c1ccc(-c2ccccc2)[nH]1 (configuration not stated)	-1	-6	-9
FC(F)(F)c1cc(Cl)c2nnc(-n3cccc3)n2c1	-12	-21	-35
Cc1ccc(NC(=O)N2CCN(c3cnn4c(C)nnc4c3)CC2)cc1C	-2	3	-3
O=C(CSc1nnc(-c2cccnc2)o1)Nc1ccc(F)cc1	16	3	27
O=C(CCCC(=O)N(c1cccc(F)c1)C(C(=O)NC1CCCC1)c1ccc(Cl)cc1)Nc1ccccn1 (configuration not stated)	-4	-7	5
COc1cccc(CNC(=O)CN2C(=O)[C@@H]3CCCN3c3ncccc32)c1	11	0	-14
Cc1oc(-c2ccccc2F)nc1CS(=O)(=O)CC(=O)NCc1ccccc1Cl	46*	10	26
O=C(Nc1cccc(Cl)c1Cl)c1ccc(N2CCCC2)nn1	.	9	-37
Cc1noc(C2CN(C(=O)NC3CCCCC3)CC23CCOCC3)n1 (configuration not stated)	-16	-12	-10
CCn1ccc2c(cc(C(=O)Nc3ccccc3F)n2C)c1=O	0	74*	-6
CCOC(=O)c1noc2ncn(Cc3nc(-c4cccc(C)c4)oc3C)c(=O)c12	0	4	2
Cc1ccc(NC(=O)C2Nc3ccccc3S(=O)(=O)N2)cc1F (configuration not stated)	-10	-54	-252
O=C(Nc1ccc2nn(-c3cccc(C(F)(F)F)c3)nc2c1)c1cc2ccccc2o1	-44	-7	-10
CCN1CCN(c2ccc(NC(=O)c3ccc4c(c3)OCO4)cn2)C1=O	1	8	16
O=C(/C=C/c1ccco1)c1cccc([N+](=O)[O-])c1	83*	46*	3
Fc1ccc(Cn2cc(-c3noc(-c4ccccn4)n3)nn2)cc1	-19	9	2
COc1ccc(C(C(=O)NC2CCCC2)N(C(=O)Cn2nnc(-c3ccc(C)o3)n2)c2ccccc2C)cc1 (configuration not stated)	22	8	1
O=C(Cn1cccc1-c1nnc(-c2ccccc2)o1)Nc1ccccc1	22	.	.
SMILES	USP17 inh	USP28 block	USP30 inh
Cc1ccc(-c2nnc(NC(=O)c3c(F)cccc3F)s2)cc1	3	3	12
Cc1cn2c(=O)cc(COC(=O)c3ccccc3Cl)nc2s1	2	7	8
CC1=C(c2ccc(C(C)C)cc2)S(=O)(=O)N(CC(=O)Nc2ccccc2C)C1=O	22	39*	32*
Cc1nnc(-c2nnc(NCCC(C)C)c3ccccc23)o1	12	2	0
O=C(c1cc2ccccc2o1)[C@@H]1[C@@H]2CCCN2[C@]2(C(=O)Nc3c(Cl)cccc32)[C@@]12C(=O)Nc1ccccc12	-9	-12	-83
Cc1cccc(S(=O)(=O)N2CCC(c3cc(N)on3)CC2)c1	-3	-8	-14
COc1ccccc1N1CCN(S(=O)(=O)c2cc3c(cc2C)NC(=O)CO3)CC1	-6	-13	-19
CC1OC(CC(=O)O)CC23OC12C(=O)c1c(O)cccc1C3=O (configuration not stated)	63*	14	-93
COc1ccccc1CNC(=O)CCc1nnc2ccc(N3CCCCC3)nn12	-6	-10	-38
CCS(=O)(=O)N1Cc2ccccc2CC1C(=O)NCc1ccc2c(c1)OCO2 (configuration not stated)	26	7	-40
O=C(Nc1nc2ccccc2s1)c1cc2ccc3cccnc3c2[nH]1	58*	.	.
CCc1nc2ccc(C(=O)Nc3nc(-c4ccc5c(c4)CCN5C(=O)C4CCCCC4)c(C)s3)cc2nc1CC	8	3	-15
CCOC(=O)N1CCC(NC(=O)c2cc(C(=O)Nc3ccc(S(=O)(=O)N4CCCCC4)cc3)ccc2CO)CC1	77*	42*	79*
N#Cc1ccc(N2CCN(S(=O)(=O)c3ccc(Cl)cc3)CC2)cc1	6	16	31*
O=C(NCc1ccccc1)N1CCC2(CC1)CN(Cc1cccnc1)CC21CCNC1=O (configuration not stated)	9	5	11
COc1cccc(C2C3=C(NCCN=C3c3ccccc3)C(=O)N2c2ccccc2)c1 (configuration not stated)	-11	4	-11
O=c1ccc(S(=O)(=O)N2CCCCC2)cn1Cc1ccc(F)cc1	-1	0	1
COc1ccc(CNC(=O)Cc2cccc3ccccc23)cc1OC	24	8	30*
Cc1cc(C)cc(NC(=O)CSc2ccc(-c3ccncc3)nn2)c1	-5	19	55*
COc1ccc(F)cc1S(=O)(=O)N1C[C@@H]2C[C@H]1C[C@@H]2NC(=O)c1ccccc1	-7	9	-28
O=C(Nc1nc2c(s1)CN(C(=O)c1cnn(-c3ccccc3)n1)CC2)C1CCCO1 (configuration not stated)	1	7	-11
COc1cc(O)c2c(=O)c(-c3ccc(O)cc3)coc2c1	73*	30*	14
O=C1C(CO)=C[C@H](O)[C@H]2O[C@@H]12	-3	1	-21
O=C(NCc1ccccc1Cl)C1CCn2c(nc3ccccc32)C1 (configuration not stated)	-12	-2	-3
CCc1cc(=O)oc2c(C)c(OCC(=O)N3CCC4(O)CCCCC4C3)ccc12 (configuration not stated)	4	-1	-1
SMILES	USP17 inh	USP28 block	USP30 inh
COc1ccc(C(C(=O)NC2CCCCC2)N(C(=O)Cc2c[nH]c3ccccc23)C2CC2)c(OC)c1 (configuration not stated)	.	6	9
Cc1ccc(C(=O)N2C[C@H](OCC3CCOCC3)[C@H]3COC[C@H]32)cn1	1	8	7
O=C(NCc1ccc(F)cc1)Nc1ccc(-c2nnc(-c3ccccc3)o2)cc1	72*	.	.
Cc1cccc(N2C(=O)/C(=C\c3cc(C#N)n(C)c3C)c3ccccc3C2=O)c1	20	6	-57
Cn1ccnc1CN1CCC([C@@H]2OC(C)(C)C3CC2[C@](C)(O)[C@@H](O)C3)CC1 (some centres not stated)	.	16	32*
COc1ccc(-c2nc(-c3cn(-c4cccc(Cl)c4)nn3)no2)c(OC)c1	65*	.	.
Cc1ccc(C)c(CSc2nnc(C3CCCN3)o2)c1 (configuration not stated)	.	-7	11
CCN1CCN(CCCN2C(=O)C3C(C(=O)Nc4ccc(C(C)C)cc4)C4C=CC3(O4)C2C(=O)NC2CCCCC2)CC1 (configuration not stated)	9	2	15
CC(=O)N1CCN(c2cc(-c3noc([C@@H]4CCCN4Cc4ncc[nH]4)n3)ccn2)CC1	-69	-24	-100

Screening results: PubChem, Buhrlage Lab, Dana-Farber Cancer Institute and Novartis Institutes for BioMedical Research (Cambridge, Mass)
